Results on 56 molecules are retold here after PubChem BioAssay AID743395 (Broad Institute, 2014).

Hit rate of the full screen: of about 1,200 compounds, about 480 (40%) were called active. How the calls were made is not given here. So high a share suggests a set chosen from earlier hits. A selection follows. Measured potencies and affinities stand elsewhere.

The nature of this assay: viability loss in human hepatoma cells – cell-based, CellTiter-Glo luminescence, cherry-pick, set 2, cytotoxicity control, dose response (AID 743395). The settings on record: HepG2 viability, CellTiter-Glo ATP luminescence, 72 h; series mostly up to 26 µM. In general terms: Cellular ATP, detected with luciferase, serves as a proxy for viable cell number.
As to `COc1ccc(CCC(=O)N2CCN(S(=O)(=O)c3ccc(OC(F)(F)F)cc3)CC2)cc1`, the molecule was classed as inactive.

On to `CS(=O)(=O)N1CC(=O)N2[C@H](C1)[C@H](c1ccc(C#Cc3ccc(F)cc3)cc1)[C@@H]2CO`, for which the call was inactive.

With `CCS(=O)(=O)N1CC(=O)N2[C@H](CO)[C@@H](c3ccc(C#CCC(C)C)cc3)[C@@H]2C1`, the result was inactive.

`CCS(=O)(=O)N1CC(=O)N2[C@H](C1)[C@@H](c1ccc(C#CCC(C)C)cc1)[C@@H]2CO`: the molecule was classed as inactive.

For `COc1ccccc1N1CCN(/N=C/C=C\c2ccccc2[N+](=O)[O-])CC1`, the result was inactive.

Regarding `COc1cc(SC)ccc1C(=O)N1CCN(c2ccccc2OC)CC1`, the result was inactive.

As to `Cc1ccc(C(=O)NCC(=O)OCC(=O)NC(C)c2ccccc2)s1` (stereo unspecified), the molecule was classed as inactive.

For the molecule `C[C@@H]1CN([C@@H](C)CO)C(=O)c2cc(NC(=O)Nc3cccc4ccccc34)ccc2O[C@@H](C)CCCCO[C@@H]1CN(C)Cc1ccc2c(c1)OCO2`, the result was inactive.

Consider `C[C@@H]1CN([C@H](C)CO)C(=O)c2cc(NC(=O)Cc3cn(C)c4ccccc34)ccc2O[C@@H]1CN(C)Cc1ccc(Cl)c(Cl)c1`, for which the molecule was called inactive.

For the molecule `C[C@@H]1CN([C@@H](C)CO)C(=O)Cc2cc(NC(=O)Nc3ccc(C(F)(F)F)cc3)ccc2O[C@H]1CN(C)C(=O)Nc1ccccc1`, the molecule was called inactive.

Consider `C[C@@H]1CN([C@@H](C)CO)C(=O)Cc2cc(N(C)C)ccc2O[C@@H]1CN(C)Cc1ccccc1`, for which the molecule was called inactive.

As to `C[C@@H]1CN([C@@H](C)CO)C(=O)c2cccc(NC(=O)Nc3ccc4c(c3)OCO4)c2O[C@H]1CN(C)S(=O)(=O)c1ccccc1`, the outcome was inactive.

On to `C[C@H]1CCCCO[C@H](CN(C)C(=O)Cc2ccccc2)[C@@H](C)CN([C@@H](C)CO)C(=O)c2cc(N(C)C)ccc2O1`, for which the outcome was inactive.

For `C[C@H](CO)N1C[C@H](C)[C@H](CN(C)Cc2ccc(Cl)c(Cl)c2)Oc2ccc(NC(=O)C3CCCCC3)cc2CC1=O`, the molecule was classed as inactive.

For the molecule `CCNC(=O)C1CCCN(C(=O)c2cc(F)ccc2C)CC1` (stereo unspecified), the molecule was called inactive.

Turning to `CCNC(=O)C1(C)CCN(C(=O)c2cc(F)ccc2C)C1` (stereo unspecified), the molecule was classed as inactive.

Take `Cc1cccc(CC(=O)Nc2cccnc2)c1`: the molecule was called inactive.

`CN1c2ccc(-c3ccc(C#N)cc3)cc2[C@H]2[C@H](CCN2S(=O)(=O)c2cccc(F)c2)[C@@H]1CO`: the molecule was called inactive.

With `CN1c2ccc(-c3ccc(C#N)cc3)cc2[C@H]2[C@H](CCN2S(=O)(=O)c2cccc(F)c2)[C@H]1CO`, the molecule was called inactive.

On to `O=C(O)C1=C[C@@H](O)[C@@H](O)[C@H](O)C1`, for which the outcome was inactive.

As for `COc1ccc(C(=O)c2cc(OC)c(OC)c(OC)c2)cc1OC`, the call was inactive.

On to `COc1ccc(C(=O)Nc2ccccc2C(=O)Nc2ccccc2)cc1`, for which the result was inactive.

In the case of `CCOCCOC(=O)COC(=O)c1ccccc1NC(=O)c1ccccc1`, the result was inactive.

With `Cc1nc(NCc2cccnc2)c2c3c(sc2n1)CCCC3`, the result was inactive.

Consider `COc1ccc(-c2cc(=O)c3c(O)cc(O)cc3o2)cc1`, for which the outcome was inactive.

Take `Cn1cccc1/C=C1\SC(=Nc2ccc(O)cc2)NC1=O`: the outcome was inactive.

Turning to `O=C1NC(=Nc2cccnc2)S/C1=C/c1ccc(F)cc1`, the outcome was inactive.

Take `C=CC[C@@H](CC(=O)N(CCO)Cc1ccccc1)C(=O)N[C@H](COC(=O)[C@H](CC=C)CC(=O)OC(C)(C)C)Cc1c[nH]c2ccccc12`: the molecule was classed as inactive.

With `CCCC#Cc1ccc([C@H]2[C@H](CO)N3C(=O)CN(C(=O)Nc4cc(F)ccc4F)C[C@@H]23)cc1`, the call was inactive.

As for `CCCNC(=O)N1[C@H](C#N)[C@H](c2ccc(C#Cc3ccc(F)cc3)cc2)[C@@H]1CO`, the call was inactive.

As to `CC(C)CC#Cc1ccc([C@H]2[C@H](CO)N3C(=O)CN(C(=O)Nc4cc(F)ccc4F)C[C@@H]23)cc1`, the result was inactive.

For `O=C(Nc1cc(F)ccc1F)N1CC(=O)N2[C@@H](CO)[C@H](c3ccc(C#CC4CCCCC4)cc3)[C@@H]2C1`, the molecule was classed as inactive.

Take `Cc1ccc(-c2cccc(CN3CCN(C(C)C)C(CCO)C3)c2)o1` (stereo unspecified): the outcome was inactive.

For `COc1cc(-c2noc(C)c2C#Cc2ccsc2)cc(OC)c1OC`, the result was inactive.

As to `COc1cc(-c2noc(C)c2C#Cc2ccccn2)cc(OC)c1OC`, the result was inactive.

As to `CCOc1ccc(-c2cc(C(=O)N/N=C/c3ccc(O)cc3)c3ccccc3n2)cc1`, the molecule was classed as inactive.

For `CCN1CCCC(OC(=O)c2cc(-c3ccccc3Cl)nc3ccccc23)C1` (stereo unspecified), the molecule was called inactive.

Turning to `O=C(CCC(=O)N1CCOc2ccc(Cl)cc21)N1CCN(c2ccccn2)CC1`, the molecule was classed as inactive.

Turning to `COC(=O)Cc1c(O)ccn(Cc2ccc(Cl)c(Cl)c2)c1=O`, the molecule was called inactive.

`CN1C(=O)c2cc(NC(=O)c3ccc(Cl)cc3)ccc2OC[C@@H]2O[C@H](CC(=O)NCc3cccc(F)c3)CC[C@H]21`: the molecule was called inactive.

For `CCN(CC(=O)Nc1ccc(NC(C)=O)cc1)C(=O)c1ccc(N2CCC(C)CC2)c([N+](=O)[O-])c1`, the call was inactive.

On to `Cc1c(CCC(=O)O)c(=O)oc2c(C)c(OCc3ccccc3Cl)ccc12`, for which the outcome was inactive.

Consider `COc1ccc(C(C)=O)cc1CS(=O)(=O)CC(=O)NCCc1c[nH]c2ccccc12`, for which the result was inactive.

Turning to `O=C(CN(Cc1ccco1)Cc1ccco1)Nc1cc(S(=O)(=O)N2CCCCC2)ccc1Cl`, the molecule was called inactive.

Regarding `Cc1c(OCC(=O)NCCN2CCOCC2)ccc2c3c(c(=O)oc12)CCC3`, the molecule was classed as inactive.

`Oc1cc2c(cc1O)C(c1ccccc1)CNCC2` (stereo unspecified): the molecule was called inactive.

With `COc1ccc(OC)c(C2CC(c3ccccc3)=NN2C(=S)Nc2ccccc2)c1` (stereo unspecified), the outcome was inactive.

`CCOc1ccc(N(CC)C(=O)COc2cc(=O)n(C)c3ccccc23)cc1`: the outcome was inactive.

In the case of `CCOC(=O)c1c(C)[nH]c(C)c1C(=O)COC(=O)c1ccc([N+](=O)[O-])s1`, the result was inactive.

As for `C/C=C/c1ccc([C@H]2[C@@H](CO)N(C(=O)COC)[C@@H]2CNC(=O)CC)cc1`, the molecule was called inactive.

For the molecule `Cc1cc(/C=N/NC(N)=S)c(O)c(/C=N/NC(N)=S)c1`, the call was inactive.

On to `Cc1cc2c(cc1C)C(c1ccccc1OC(C)C)CC(=O)N2` (stereo unspecified), for which the outcome was inactive.

In the case of `O=C(Nc1ccccc1)c1nc[nH]c1C(=O)Nc1ccccc1F`, the call was inactive.

For `CN(CC(=O)Nc1cccc(S(=O)(=O)N2CCCC2)c1)CC(=O)Nc1ccc(F)c(F)c1F`, the outcome was inactive.

As for `COc1cccc(-c2cccc(-c3nc(C(=O)NCC(F)(F)F)cc4c3[C@H](CCO)N([S@@](=O)C(C)(C)C)C4)c2)c1`, the result was inactive.

With `N#Cc1nc(NCC(F)F)nc(Nc2cc(F)cc(F)c2)n1`, the outcome was inactive.
